# Source: ChEMBL document CHEMBL1961873, “Compounds: GSK PKIS; Assays: Nanosyn kinase panel” (2012)
# Tests used:
# [1] = target: Dual specificity protein kinase CLK3 (Homo sapiens) (UniProt P49761); conditions: at 1 µM;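 note: each value is the mean inhibition of CLK3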
# [2] = target: Dual specificity tyrosine-phosphorylation-regulated kinase 1A (Homo sapiens) (UniProt Q13627); conditions: at 0.1 µM
# [3] = target: Dual specificity tyrosine-phosphorylation-regulated kinase 1A (Homo sapiens) (UniProt Q13627); conditions: at 1 µM
# [4] = target: Dual specificity tyrosine-phosphorylation-regulated kinase 1B (Homo sapiens) (UniProt Q9Y463); conditions: at 0.1 µM
# [5] = target: Dual specificity tyrosine-phosphorylation-regulated kinase 1B (Homo sapiens) (UniProt Q9Y463); conditions: at 1 µM
# [6] = target: T1, Dual specificity tyrosine-phosphorylation-regulated kinase 2 (Homo sapiens) (UniProt Q92630); conditions: at 0.1 µM
# T1 sequence (whole entry): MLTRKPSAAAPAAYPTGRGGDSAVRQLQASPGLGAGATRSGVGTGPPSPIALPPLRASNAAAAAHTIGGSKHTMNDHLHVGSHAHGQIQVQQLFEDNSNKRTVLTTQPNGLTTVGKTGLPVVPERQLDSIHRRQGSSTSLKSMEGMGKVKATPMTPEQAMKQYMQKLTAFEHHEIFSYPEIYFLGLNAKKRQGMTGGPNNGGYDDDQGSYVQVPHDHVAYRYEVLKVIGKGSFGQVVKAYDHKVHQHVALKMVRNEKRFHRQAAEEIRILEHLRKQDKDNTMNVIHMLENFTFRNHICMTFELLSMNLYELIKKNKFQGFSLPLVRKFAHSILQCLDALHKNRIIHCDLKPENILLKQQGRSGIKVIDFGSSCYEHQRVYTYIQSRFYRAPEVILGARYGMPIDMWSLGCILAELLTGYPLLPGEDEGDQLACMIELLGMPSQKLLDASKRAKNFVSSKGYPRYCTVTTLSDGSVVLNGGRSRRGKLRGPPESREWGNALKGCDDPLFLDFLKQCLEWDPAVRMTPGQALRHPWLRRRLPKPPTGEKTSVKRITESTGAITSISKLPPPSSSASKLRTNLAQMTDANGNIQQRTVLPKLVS
# [7] = target: T1, Dual specificity tyrosine-phosphorylation-regulated kinase 2 (Homo sapiens); conditions: at 1 µM
# [8] = target: Glycogen synthase kinase-3 alpha (Homo sapiens) (UniProt P49840); conditions: at 0.1 µM
# [9] = target: Glycogen synthase kinase-3 alpha (Homo sapiens) (UniProt P49840); conditions: at 1 µM
# [10] = target: Glycogen synthase kinase-3 beta (Homo sapiens) (UniProt P49841); conditions: at 0.1 µM
# [11] = target: Glycogen synthase kinase-3 beta (Homo sapiens) (UniProt P49841); conditions: at 1 µM
# [12] = target: Homeodomain-interacting protein kinase 1 (Homo sapiens) (UniProt Q86Z02); conditions: at 0.1 µM
# [13] = target: Homeodomain-interacting protein kinase 1 (Homo sapiens) (UniProt Q86Z02); conditions: at 1 µM
# [14] = target: T2, Homeodomain-interacting protein kinase 4 (Homo sapiens) (UniProt Q8NE63); conditions: at 0.1 µM
# T2 sequence (whole entry): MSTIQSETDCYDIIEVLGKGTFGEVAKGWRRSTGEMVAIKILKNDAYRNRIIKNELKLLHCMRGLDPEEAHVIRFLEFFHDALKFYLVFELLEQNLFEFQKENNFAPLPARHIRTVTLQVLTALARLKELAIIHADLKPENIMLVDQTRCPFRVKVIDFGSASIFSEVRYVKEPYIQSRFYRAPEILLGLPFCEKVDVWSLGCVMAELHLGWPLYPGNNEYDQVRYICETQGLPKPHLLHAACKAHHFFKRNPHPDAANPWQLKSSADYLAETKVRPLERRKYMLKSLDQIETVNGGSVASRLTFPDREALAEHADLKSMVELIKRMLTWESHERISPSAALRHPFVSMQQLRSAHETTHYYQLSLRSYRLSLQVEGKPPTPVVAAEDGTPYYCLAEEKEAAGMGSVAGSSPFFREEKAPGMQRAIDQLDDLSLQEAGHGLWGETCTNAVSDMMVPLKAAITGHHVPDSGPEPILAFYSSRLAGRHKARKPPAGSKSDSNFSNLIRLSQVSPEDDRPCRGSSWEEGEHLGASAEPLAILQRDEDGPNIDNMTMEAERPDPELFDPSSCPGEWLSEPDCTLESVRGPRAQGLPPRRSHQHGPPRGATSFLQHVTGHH
# [15] = target: T2, Homeodomain-interacting protein kinase 4 (Homo sapiens); conditions: at 1 µM
# [16] = target: Mitogen-activated protein kinase 9 (Homo sapiens) (UniProt P45984); conditions: at 0.1 µM
# [17] = target: Mitogen-activated protein kinase 9 (Homo sapiens) (UniProt P45984); conditions: at 1 µM
# [18] = target: Mitogen-activated protein kinase 1 (Homo sapiens) (UniProt P28482); conditions: at 0.1 µM
# [19] = target: Mitogen-activated protein kinase 1 (Homo sapiens) (UniProt P28482); conditions: at 1 µM
# [20] = target: Mitogen-activated protein kinase 3 (Homo sapiens) (UniProt P27361); conditions: at 0.1 µM;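 note: each value is a mean inhibition figure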
# Sequence of Mitogen-activated protein kinase 3 (Homo sapiens) (P27361 whole entry): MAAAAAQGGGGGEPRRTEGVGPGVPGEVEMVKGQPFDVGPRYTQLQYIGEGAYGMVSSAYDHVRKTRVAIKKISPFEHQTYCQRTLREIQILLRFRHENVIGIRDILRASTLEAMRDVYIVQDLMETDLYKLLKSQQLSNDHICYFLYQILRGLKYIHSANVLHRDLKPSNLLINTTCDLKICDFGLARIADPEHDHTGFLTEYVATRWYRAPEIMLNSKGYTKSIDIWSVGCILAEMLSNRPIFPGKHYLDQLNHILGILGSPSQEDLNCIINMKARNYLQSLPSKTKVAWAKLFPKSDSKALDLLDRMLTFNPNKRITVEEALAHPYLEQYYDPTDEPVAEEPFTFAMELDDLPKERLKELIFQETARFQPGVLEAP
# Sequence of Homeodomain-interacting protein kinase 1 (Homo sapiens) (Q86Z02 whole entry, looked up): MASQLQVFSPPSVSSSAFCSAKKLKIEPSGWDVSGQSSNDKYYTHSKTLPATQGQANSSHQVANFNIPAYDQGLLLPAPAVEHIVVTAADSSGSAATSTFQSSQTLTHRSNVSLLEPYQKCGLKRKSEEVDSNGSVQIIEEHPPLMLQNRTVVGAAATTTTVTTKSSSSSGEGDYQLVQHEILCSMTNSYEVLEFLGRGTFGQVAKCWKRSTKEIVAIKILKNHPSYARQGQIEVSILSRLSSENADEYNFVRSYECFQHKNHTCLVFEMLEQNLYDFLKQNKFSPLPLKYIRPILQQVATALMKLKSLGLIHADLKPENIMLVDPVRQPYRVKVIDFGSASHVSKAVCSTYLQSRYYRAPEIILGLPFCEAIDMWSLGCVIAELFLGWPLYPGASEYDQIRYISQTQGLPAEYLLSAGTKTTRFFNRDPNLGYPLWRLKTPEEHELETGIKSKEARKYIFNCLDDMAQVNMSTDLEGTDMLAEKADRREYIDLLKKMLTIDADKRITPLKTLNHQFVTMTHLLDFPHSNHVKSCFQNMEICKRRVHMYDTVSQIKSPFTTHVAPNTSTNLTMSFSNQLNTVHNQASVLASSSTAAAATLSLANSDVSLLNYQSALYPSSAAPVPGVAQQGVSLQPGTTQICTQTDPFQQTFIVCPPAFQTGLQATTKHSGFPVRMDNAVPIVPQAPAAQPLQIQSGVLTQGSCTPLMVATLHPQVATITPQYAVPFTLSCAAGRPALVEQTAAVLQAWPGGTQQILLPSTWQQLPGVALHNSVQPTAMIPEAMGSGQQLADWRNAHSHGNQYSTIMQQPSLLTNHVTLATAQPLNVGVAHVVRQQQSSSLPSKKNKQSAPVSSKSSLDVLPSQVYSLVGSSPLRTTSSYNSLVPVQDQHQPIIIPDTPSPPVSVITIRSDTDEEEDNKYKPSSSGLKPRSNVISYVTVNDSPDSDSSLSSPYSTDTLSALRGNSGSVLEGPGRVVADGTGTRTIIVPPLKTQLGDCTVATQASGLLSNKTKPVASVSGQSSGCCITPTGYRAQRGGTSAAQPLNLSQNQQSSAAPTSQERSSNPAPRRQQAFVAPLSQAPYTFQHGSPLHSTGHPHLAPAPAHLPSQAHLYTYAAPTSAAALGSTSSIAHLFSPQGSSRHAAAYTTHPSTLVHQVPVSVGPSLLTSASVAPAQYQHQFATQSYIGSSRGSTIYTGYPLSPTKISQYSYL
# Sequence of Dual specificity tyrosine-phosphorylation-regulated kinase 1B (Homo sapiens) (Q9Y463 whole entry, looked up): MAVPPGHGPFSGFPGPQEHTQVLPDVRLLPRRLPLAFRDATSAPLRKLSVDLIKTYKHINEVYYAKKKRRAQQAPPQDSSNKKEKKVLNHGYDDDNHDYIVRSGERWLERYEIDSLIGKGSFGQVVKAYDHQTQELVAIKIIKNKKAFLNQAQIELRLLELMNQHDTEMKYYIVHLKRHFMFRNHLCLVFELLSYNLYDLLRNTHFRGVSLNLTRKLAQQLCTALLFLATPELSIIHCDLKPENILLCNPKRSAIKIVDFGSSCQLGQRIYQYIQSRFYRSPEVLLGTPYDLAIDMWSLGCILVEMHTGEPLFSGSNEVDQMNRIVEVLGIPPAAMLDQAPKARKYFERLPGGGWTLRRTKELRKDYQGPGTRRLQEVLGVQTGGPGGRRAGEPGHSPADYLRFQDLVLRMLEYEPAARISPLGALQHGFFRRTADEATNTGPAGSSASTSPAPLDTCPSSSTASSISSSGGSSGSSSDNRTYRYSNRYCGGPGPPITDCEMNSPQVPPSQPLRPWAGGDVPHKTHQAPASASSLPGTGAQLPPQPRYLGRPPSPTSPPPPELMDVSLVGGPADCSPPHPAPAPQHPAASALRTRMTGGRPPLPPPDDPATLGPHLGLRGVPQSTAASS
# Sequence of Mitogen-activated protein kinase 1 (Homo sapiens) (P28482 whole entry): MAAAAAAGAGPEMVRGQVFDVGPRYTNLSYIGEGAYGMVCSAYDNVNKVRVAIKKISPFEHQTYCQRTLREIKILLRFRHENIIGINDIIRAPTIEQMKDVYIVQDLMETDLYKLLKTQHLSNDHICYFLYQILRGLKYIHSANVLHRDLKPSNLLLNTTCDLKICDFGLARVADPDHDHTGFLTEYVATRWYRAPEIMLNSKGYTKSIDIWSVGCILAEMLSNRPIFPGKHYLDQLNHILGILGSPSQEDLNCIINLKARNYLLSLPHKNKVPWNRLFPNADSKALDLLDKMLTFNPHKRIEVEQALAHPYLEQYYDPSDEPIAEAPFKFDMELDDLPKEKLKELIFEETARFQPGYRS
# Sequence of Glycogen synthase kinase-3 beta (Homo sapiens) (P49841 whole entry, looked up): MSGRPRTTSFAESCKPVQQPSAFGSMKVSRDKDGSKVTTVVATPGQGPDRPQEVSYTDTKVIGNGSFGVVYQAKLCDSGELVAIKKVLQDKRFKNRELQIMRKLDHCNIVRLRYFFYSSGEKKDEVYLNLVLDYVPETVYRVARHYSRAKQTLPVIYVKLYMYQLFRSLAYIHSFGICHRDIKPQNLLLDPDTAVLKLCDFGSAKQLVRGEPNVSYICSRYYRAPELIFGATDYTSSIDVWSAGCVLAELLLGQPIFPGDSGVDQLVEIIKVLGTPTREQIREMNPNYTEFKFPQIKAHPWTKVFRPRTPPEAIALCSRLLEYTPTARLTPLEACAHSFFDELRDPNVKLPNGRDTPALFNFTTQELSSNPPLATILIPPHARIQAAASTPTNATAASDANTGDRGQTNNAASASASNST
# Sequence of Mitogen-activated protein kinase 9 (Homo sapiens) (P45984 whole entry, looked up): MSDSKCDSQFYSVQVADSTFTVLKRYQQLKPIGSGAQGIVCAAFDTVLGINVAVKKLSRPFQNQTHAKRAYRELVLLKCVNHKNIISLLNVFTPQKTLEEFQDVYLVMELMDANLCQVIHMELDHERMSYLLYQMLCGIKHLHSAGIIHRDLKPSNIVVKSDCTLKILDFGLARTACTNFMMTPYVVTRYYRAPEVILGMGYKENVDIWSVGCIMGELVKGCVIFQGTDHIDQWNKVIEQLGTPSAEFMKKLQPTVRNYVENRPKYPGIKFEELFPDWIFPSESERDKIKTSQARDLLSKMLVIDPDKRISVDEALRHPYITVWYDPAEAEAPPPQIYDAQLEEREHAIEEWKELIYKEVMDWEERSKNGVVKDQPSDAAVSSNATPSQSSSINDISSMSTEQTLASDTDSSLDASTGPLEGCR
# Sequence of Dual specificity protein kinase CLK3 (Homo sapiens) (P49761 whole entry, looked up): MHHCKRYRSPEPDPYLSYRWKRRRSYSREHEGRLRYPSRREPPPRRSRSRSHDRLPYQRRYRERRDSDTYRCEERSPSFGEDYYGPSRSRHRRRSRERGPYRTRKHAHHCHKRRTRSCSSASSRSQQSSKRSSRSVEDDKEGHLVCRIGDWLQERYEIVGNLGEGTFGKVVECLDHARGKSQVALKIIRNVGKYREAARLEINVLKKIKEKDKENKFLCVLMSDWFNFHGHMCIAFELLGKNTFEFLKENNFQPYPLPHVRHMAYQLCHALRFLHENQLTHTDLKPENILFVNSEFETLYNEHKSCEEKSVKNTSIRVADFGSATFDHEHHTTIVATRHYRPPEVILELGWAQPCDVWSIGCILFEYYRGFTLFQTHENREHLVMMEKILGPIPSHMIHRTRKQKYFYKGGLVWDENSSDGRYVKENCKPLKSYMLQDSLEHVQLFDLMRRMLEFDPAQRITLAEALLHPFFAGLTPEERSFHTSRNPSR
# Sequence of Glycogen synthase kinase-3 alpha (Homo sapiens) (P49840 2-483 limits assumed): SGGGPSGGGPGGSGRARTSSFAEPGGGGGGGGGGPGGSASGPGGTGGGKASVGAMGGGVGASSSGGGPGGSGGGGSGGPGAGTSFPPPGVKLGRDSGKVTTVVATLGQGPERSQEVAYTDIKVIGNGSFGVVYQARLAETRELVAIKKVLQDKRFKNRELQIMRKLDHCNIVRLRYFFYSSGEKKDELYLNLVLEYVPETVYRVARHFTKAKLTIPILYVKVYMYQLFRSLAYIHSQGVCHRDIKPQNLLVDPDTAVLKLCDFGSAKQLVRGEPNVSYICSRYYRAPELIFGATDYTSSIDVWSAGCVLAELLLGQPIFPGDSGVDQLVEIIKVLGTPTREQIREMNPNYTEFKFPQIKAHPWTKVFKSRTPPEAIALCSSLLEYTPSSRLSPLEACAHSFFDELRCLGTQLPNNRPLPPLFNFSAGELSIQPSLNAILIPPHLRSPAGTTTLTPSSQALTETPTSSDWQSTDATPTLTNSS
SMILES,inhibition [1] [%],inhibition [2] [%],inhibition [3] [%],inhibition [4] [%],inhibition [5] [%],inhibition [6] [%],inhibition [7] [%],inhibition [8] [%],inhibition [9] [%],inhibition [10] [%],inhibition [11] [%],inhibition [12] [%],inhibition [13] [%],inhibition [14] [%],inhibition [15] [%],inhibition [16] [%],inhibition [17] [%],inhibition [18] [%],inhibition [19] [%],inhibition [20] [%]
COC(=O)Nc1nc2ccc(Sc3ccc(NC(=O)Nc4cc(C(F)(F)F)ccc4F)cc3)cc2[nH]1,2.87,0.92,1.72,1.9,3.2,0.2,0.89,0.12,0.68,2.16,1.89,1.74,3.89,3.14,25.5,33.9,6.37,-0.51,-0.71,1.68
Fc1ccc(-c2nc3n(c2-c2ccncc2)CCS3)cc1,-2.32,0.54,0.87,-3.06,-3.89,2.91,2.31,-0.87,3.8,-1.43,7.8,-4.87,-3.92,0.39,1.1,7.66,25.9,3.06,5.59,2.96
COc1cc(Nc2ncc3c(C)nc(-c4cccc(Oc5ccccc5)c4)n3n2)cc(OC)c1OC,2.37,0.25,5.84,0.92,2.74,2.11,1.95,0.37,0.14,-0.59,0.75,0.25,10.8,2.78,7.44,2.43,4.03,2.11,8.58,4.14
CCc1nccc2c1nc(-c1nonc1N)n2CC,2.23,2.9,7.05,2.47,6.3,-0.4,3.18,0.44,7.97,2.74,8.38,-0.74,6.91,0.62,9.48,3.7,3.34,-1.66,0.54,1.33
COc1cc2ncn(-c3cc(OCc4cccs4)c(C(N)=O)s3)c2cc1OC,0.59,-2.96,-0.93,-3.74,-1.79,0.17,4.35,0.28,6.22,0.55,7.28,1.93,18.1,20.2,63.3,0.6,4.51,5.16,2.33,3.68
NC(=O)c1cc(-c2ccc(F)cc2)cc(-c2ccncc2)c1N,0.95,1.07,3.02,-0.78,-1.19,3.58,5.04,1.24,1.03,0.05,1.12,1.44,0.21,-0.23,2.98,3.69,2.06,4.92,5.18,3.25
c1ccc(-c2n[nH]cc2-c2ccnc(-c3ccc(OCCN4CCOCC4)cc3)c2)nc1,0.55,4.43,5.39,7.33,6.5,-0.9,-1.36,5.19,4.57,4.18,5.85,0.91,2.07,3.43,5.51,0.62,5.45,-2.8,-3.16,-0.63
